Reference: PubChem BioAssay AID1159580 (chemical genetic matrix, 2015)
“And” between values parts separate entries of the source, which are not always exact repeats. Equal entries are not always repeated. Hit rate of the full screen: of about 5,500 compounds, about 2,000 (36%) were called active. Not shown: some 18% with an inconclusive outcome. Rule as the data show it: active = normalized growth mostly below about 0.91 (no sharp cut-off); inconclusive = no clear call, values can overlap the other calls; inactive = mostly above about 0.92. This is one part of the list.

Test: chemical genetic growth profiling, strain panel (AID 1159580);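 also: tested at 20 µM; growth read once vehicle control cultures reached saturation at 30 °C; 1 = growth at the plate median or of vehicle wells; lower values mean less growth of the strain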
Conditions: S. cerevisiae deletion strains, growth OD

Measured: normalized growth

COc1ccc(C(Cl)=C(c2ccc(OC)cc2)c2ccc(OC)cc2)cc1
inactive: locus YAL021C, strain ccr4, hits give low values 1.04 | locus YAL026C, strain drs2, hits give low values 1.03 | locus YAL030W, strain snc1, hits give low values 1.03 | locus YBL061C, strain skt5, hits give low values 0.992 | locus YBR009C, strain hhf1, hits give low values 1.01 | locus YBR021W, strain FUR4, hits give low values 0.994 | locus YBR023C, strain chs3, hits give low values 0.993 | locus YBR171W, strain sec66, hits give low values 1.03 | locus YBR229C, strain ROT2, hits give low values 1.01 | locus YBR231C, strain swc5, hits give low values 1.03 | locus YBR279W, strain paf1, hits give low values 0.984 | locus YCL011C, strain gbp2, hits give low values 1.02 | locus YCL016C, strain dcc1, hits give low values 0.985 | locus YCL029C, strain bik1, hits give low values 1.01 | locus YCL061C, strain MRC1, hits give low values 1.03 | locus YCL069W, strain vba3, hits give low values 1.03 | locus YCR088W, strain abp1, hits give low values 1.02 | locus YDL005C, strain med2, hits give low values 1.03 | locus YDL035C, strain GPR1, hits give low values 0.989 | locus YDL040C, strain nat1, hits give low values 1.03 | locus YDL074C, strain BRE1, hits give low values 1.03 | locus YDL101C, strain DUN1, hits give low values 1.03 | locus YDL134C, strain PPH21, hits give low values 0.981 | locus YDL185W, strain tfp1, hits give low values 1.01 | locus YDL192W, strain arf1, hits give low values 1.02 | locus YDR001C, strain nth1, hits give low values 1.02 | locus YDR069C, strain doa4, hits give low values 0.993 | locus YDR101C, strain arx1, hits give low values 0.997 | locus YDR137W, strain rgp1, hits give low values 0.97 | locus YDR150W, strain NUM1, hits give low values 1.01 | locus YDR159W, strain sac3, hits give low values 1.01 | locus YDR162C, strain NBP2, hits give low values 1 | locus YDR195W, strain ref2 1.06 | locus YDR297W, strain sur2, hits give low values 1.02 | locus YDR318W, strain mcm21, hits give low values 1.01 | locus YDR334W, strain swr1, hits give low values 1.04 | locus YDR335W, strain msn5, hits give low values 1 | locus YDR388W, hits give low values 1.03 | locus YDR392W, strain spt3, hits give low values 1 | locus YDR502C, strain sam2, hits give low values 1.01 | locus YEL003W, strain gim4, hits give low values 1.03 | locus YEL037C, strain rad23, hits give low values 1.03 | locus YEL061C, strain CIN8 (second series), hits give low values 1.06 | locus YEL061C, strain CIN8, hits give low values 1.01 | locus YER015W, strain faa2, hits give low values 1.03 | locus YER016W, strain bim1, hits give low values 0.971 | locus YER110C, hits give low values 1.03 | locus YER111C, strain swi4, hits give low values 1.03 | locus YER155C, strain BEM2 (second series), hits give low values 1.03 | locus YER155C, strain BEM2, hits give low values 1.02 | locus YER167W, strain BCK2, hits give low values 1.01 | locus YFR010W, strain ubp6, hits give low values 1.02 | locus YGL078C, strain dbp3, hits give low values 1.01 | locus YGL086W, strain mad1, hits give low values 0.998 | locus YGL167C, strain pmr1, hits give low values 1.01 | locus YGL173C, strain kem1, hits give low values 1.03 | locus YGL227W, strain vid30, hits give low values 1.02 | locus YGL240W, strain doc1, hits give low values 1.05 | locus YGL248W, strain PDE1, hits give low values 1.03 | locus YGL253W, strain hxk2, hits give low values 0.999 | locus YGR135W, strain pre9, hits give low values 1.04 | locus YGR252W, strain gcn5, hits give low values 1.04 | locus YHR013C, strain ard1, hits give low values 1.04 | locus YHR027C, strain rpn1, hits give low values 0.989 | locus YHR030C, strain SLT2, hits give low values 1.01 and 0.939 | locus YHR079C, strain IRE1 (second series), hits give low values 1.02 | locus YHR079C, strain IRE1, hits give low values 0.963 | locus YHR094C, strain hxt1, hits give low values 1.03 | locus YHR129C, strain ARP1, hits give low values 1.02 | locus YHR142W, strain chs7, hits give low values 1.06 | locus YHR200W, strain rpn10, hits give low values 1.02 | locus YIL066C, strain RNR3, hits give low values 1 | locus YIL073C, strain SPO22, hits give low values 1.03 | locus YIL125W, strain kgd1, hits give low values 1.01 | locus YIR030C, strain dcg1, hits give low values 1.02 | locus YJL092W, strain hpr5, hits give low values 1.02 | locus YJL095W, strain BCK1 (second series), hits give low values 1.03 | locus YJL095W, strain BCK1, hits give low values 1.06 and 0.963 | locus YJL115W, strain asf1, hits give low values 1.02 | locus YJL129C, strain trk1, hits give low values 1.04 | locus YJL134W, strain LCB3, hits give low values 1.01 | locus YJL154C, strain vps35, hits give low values 1.03 | locus YJL164C, strain tpk1, hits give low values 1.01 | locus YJL166W, strain qcr8, hits give low values 1.04 | locus YJL168C, strain set2, hits give low values 1.03 | locus YJL187C, strain SWE1 (second series), hits give low values 1.04 | locus YJR043C, strain POL32, hits give low values 0.999 | locus YJR066W, strain TOR1, hits give low values 0.965 | locus YJR075W, strain HOC1, hits give low values 1.03
